Source: PubChem (several laboratories)
Many of the other results were omitted from the sample, so hits are more common in it than they were.
RmlC RmlD mix: RmlC and RmlD coupled enzyme inhibitors, primary screen, biochemical, 384-well, compound mixtures, retest; RmlC/RmlD coupled enzyme inhibition, 384-well mixture HTS; inhibition, % at 5.5 µM; 110,000 compounds, 0.39% hits; AID 1532, 2009; in the data active means inhibition above about 30%, passing the limit was not always enough; inconclusive means no clear call, values can overlap the other calls
HIV RNase H inh-1: HIV-1 RT RNase H inhibitors, primary screen, biochemical, fluorescence; 65,000 compounds, 1.9% hits; inhibition, % at 10 µM; RT-RNase H RNA/DNA duplex cleavage; AID 565, 2006; in the data active means inhibition above about 50%
HIV RNase H inh-2: HIV-1 RT RNase H inhibitors, retest, confirmation, biochemical; Recombinant RT RNase H, fluorescent RNA/DNA duplex cleavage; inhibition, % at 10 µM; 1,000 compounds, 39% hits; shares compounds with HIV RNase H inh-1; in the data active means inhibition above about 48%; inconclusive means no clear call, values can overlap the other calls
Active calls of the source: *; ? = inconclusive; nt = not tested or not shown.

SMILES	RmlC RmlD mix	HIV RNase H inh-1	HIV RNase H inh-2
CCc1cccc(C)c1NC(=O)C1=C(C(=O)O)CCCC1	-6.1	-13.0	nt
CCOC(=O)CSc1nc2cc(C(=O)NCc3ccco3)ccc2c(=O)n1C1CCCCC1	13.6	73.0*	57.5*
Cc1cc(=O)n2c(ccc3ccccc32)c1C#N	7.9	-18.5	nt
COc1ccc2[nH]c3nc(SCC(=O)Nc4ccc5c(c4)OCO5)nnc3c2c1	5.8	nt	nt
COc1ccc(N2CCN(c3ncnc4c3cnn4-c3ccc(C)cc3C)CC2)cc1	7.7	3.8	nt
Cc1cccc(OCCCC(=O)N2CCCc3ccccc32)c1C	-7.4	nt	nt
CCOC(=O)CSc1nc2cc(C(=O)NCc3ccco3)ccc2c(=O)n1-c1ccc(F)cc1	6.5	84.0*	66.4*
O=C1c2ccccc2C(=O)N1CCCc1nc2ccccc2c(=O)n1-c1cccnc1	4.9	-13.9	nt
CCCC1COC(Cn2cncn2)(c2ccc(C)cc2)O1 (stereo unspecified)	-2.7	-10.8	nt
Cc1oncc1C(=O)Nc1ccc(C(F)(F)F)cc1	-9.5	-16.2	nt
COc1ccc(C[C@@H]2CN3C(=NC[C@@H]3C)N2CCNC(=O)c2ccc(C)c(Br)c2)cc1	6.1	nt	nt
CCOC(=O)c1c(C2COc3ccccc3O2)csc1NC(=O)c1ccco1 (stereo unspecified)	-33.3	96.7*	54.2*
Cc1cc(C(F)(F)F)nc(SCC(=O)NC2=NC(=O)C(C)S2)n1 (stereo unspecified)	nt	60.3*	?
Cc1cccc(NC(=O)c2ccccc2[N+](=O)[O-])n1	-0.6	nt	nt
O=C(Cc1cccs1)Nc1nnc(Cc2ccccc2)s1	-1.5	nt	nt
CC(=O)C1=C(C)NC(SCC(N)=O)=C(C#N)C1c1cccnc1 (stereo unspecified)	23.1	61.5*	40.5
O=C(CN1C(=O)c2ccccc2C1=O)Nc1ccc(-c2nc3ccccc3o2)cc1	11.2	66.3*	0.7
Cc1cc(O)c(C(C)C)cc1N=C1CSC(=O)N1	8.4	66.9*	?
CCCn1c(SCC(=O)N2CCN(S(=O)(=O)c3ccc(Cl)cc3)CC2)n[nH]c1=O	-13.1	-16.4	nt
O=C(CSc1ccc2nnc(-c3ccc(Cl)cc3)n2n1)N1CCN(c2ccccc2)CC1	nt	59.9*	48.1
COc1ccccc1N1CCN(S(=O)(=O)c2cnc[nH]2)CC1	2.3	2.5	nt
C[C@@H]1NC(=O)N[C@@H]1CCCCCC(=O)O	2.8	nt	nt
Cc1cc(NC(=O)CSc2nc(C(C)C)nc3sc(C)c(C)c23)no1	3.9	-2.4	nt
C=CCNc1nc(C2(C)CC3(CC(C)(C)OC3=O)C(=O)O2)cs1 (stereo unspecified)	2.8	57.2*	23.8
CCCNC(=O)N1C2=NC(C(=O)OC)=C(C(=O)OC)[C@@H]3N(Cc4ccccc4)c4ccccc4[C@]23C[C@H]1CO	-1.2	nt	nt
SMILES	RmlC RmlD mix	HIV RNase H inh-1	HIV RNase H inh-2
CCOC(=O)CSC1=C(C#N)C(c2ccc(C)cc2)C2=C(CCCC2=O)N1 (stereo unspecified)	3.3	-3.6	nt
Cc1ccc2cc3cc(C(=O)N4CCN(C(=O)c5ccco5)CC4)sc3nc2c1	6.2	55.1*	29.3
CCN(Cc1ccccc1)S(=O)(=O)c1ccc(C(=O)Nc2nnc(-c3ccccc3OC)o2)cc1	nt	78.1*	62.1*
Cc1nn(-c2ccccc2)c2sc(C(=O)OCc3nnc(-c4ccccc4)o3)cc12	-29.2	-45.4	nt
Cc1ccc(-n2c(N)c(C(=O)NCc3ccco3)sc2=S)cc1	-17.1	nt	nt
COc1ccc(N2Nc3n[nH]c(N)c3N2)cc1	4.9	nt	nt
CCOC(=O)N1CCc2c(sc3c2C(=O)NC(c2ccc(-c4ccc(Cl)cc4)o2)N3)C1 (stereo unspecified)	nt	73.5*	97.1*
CCc1ccc(OCC(=O)Nc2ccc(-c3nc4ccccc4o3)c(O)c2)cc1	-194.7	68.0*	?
Cc1cc(C)nc(SCC(=O)NC2=NC(=O)C(C)S2)n1 (stereo unspecified)	6.5	27.7	nt
COC(=O)c1ccccc1NC(=O)CN1CCC(NC(=O)c2ccccc2C)CC1	-24.5	4.4	nt
Cc1ccc(NCN2C(=O)C3C4C=CC(C4)C3C2=O)cc1 (stereo unspecified)	8.6	-11.5	nt
Cn1c(SCC(=O)NCc2ccco2)nc2ccccc2c1=O	5.1	-25.2	nt
O=C1C2C(C(=O)N1c1ccncc1)C1C=CC2C12CC2 (stereo unspecified)	-7.7	73.8*	29.0
Cc1ccccc1N1C(=O)C(Cl)=C(N2CCCCCC2)C1=O	-0.7	8.6	nt
Cc1noc(C)c1CSc1nnc(-c2ccccc2)n1N	-7.6	nt	nt
COc1ccc(C2C(C(C)=O)=C(C)Nc3ncnn32)cc1OC (stereo unspecified)	-15.9	-5.8	nt
CC(C)(C)S(=O)(=O)c1c(C(=O)O)cccc1C(=O)O	6.8	-2.4	nt
COc1ccc(S(=O)(=O)c2c(N)n(Cc3ccco3)c3nc4ccccc4nc23)cc1	nt	47.2	nt
CSc1nc2sc3c(c2c2nnnn12)CCCC3	4.1	51.1*	33.4
C=CCn1c(SCC(=O)Nc2ncc(Cc3cc(C(F)(F)F)ccc3Cl)s2)nnc1-c1ccncc1	9.1	nt	nt
Cc1ccc(C(C)C)c(OCCNc2nc3c(c(=O)n(C)c(=O)n3C)n2C)c1	nt	-6.4	nt
COC(=O)C1=C(C(=O)OC)[C@@H]2Nc3ccccc3[C@@]23C[C@@H](C(=O)OC)N(C(=O)C2CCC2)C3=N1	0.2	nt	nt
CCCCC1=CC2=CC(=O)C(C)(OC(=O)c3cnc4ccccc4n3)C(=O)C2=CO1 (stereo unspecified)	13.6	nt	nt
COc1ccc(-c2c3c(=O)n(C)c(=O)n(C)c3cn2-c2cc(OC)ccc2OC)cc1	-6.9	7.7	nt
CCC(C(=O)NC1CCCC1)N(C(=O)Cn1nnc(-c2ccc(C)o2)n1)c1cnc2ccccc2c1 (stereo unspecified)	7.3	65.9*	47.4
SMILES	RmlC RmlD mix	HIV RNase H inh-1	HIV RNase H inh-2
CCOc1ccc(N(CC)S(=O)(=O)c2ccc3c(c2)n(C)c(=O)c(=O)n3C)cc1	-2.4	nt	nt
Cn1cnnc1SCC(=O)Nc1sc2c(c1C(N)=O)CCC2	1.7	75.4*	11.0
CCOC(=O)c1c(-c2cccs2)csc1NC(=O)c1ccco1	22.2	28.1	nt
COc1ccc(OCc2nn3c(-c4ccco4)nnc3s2)cc1	-10.1	-14.9	nt
COc1cccc(-n2nnnc2SCC(=O)NCCc2ccccc2)c1	34.9	70.1*	37.8
Cc1c(Cc2c(Cl)cccc2Cl)c(=O)ccn1C(C)c1ccccc1 (stereo unspecified)	-6.2	nt	nt
CCOC(=O)C[C@H]1c2cc(F)ccc2S(=O)(=O)N1Cc1ccc(OC)cc1	7.5	nt	nt
COc1cccc(-c2cc(C(=O)Nc3ccccc3SC)no2)c1	-10.9	9.5	nt
Cc1nc2c(c(=O)n1Cc1ccccc1Cl)c1nc3ccccc3nc1n2Cc1ccco1	nt	38.1	nt
COc1ccc(C(=S)N(C)C)cc1OC	-4.7	87.4*	58.3*
N#Cc1c(N)nc2c(c1-c1ccncc1)CCCCC2	-14.5	-23.9	nt
O=C(O)CCC(=O)NC1CCCCCCC1	0.0	0.6	nt
Cc1ccc(-c2nnn(CC(=O)N(CC(=O)NC3CCCC3)c3cnc4ccccc4c3)n2)o1	-6.8	9.6	nt
CC(C)c1nc(N2CCN(C(=O)c3ccccc3)CC2)c(C#N)c2c1COC(C)(C)C2	-18.9	-13.3	nt
